Assay outcomes: PubChem BioAssay, NMMLSC
Rows were chosen to be rich in hits. Some 1.3% of all compounds tested hit in one or more screens of this group.
AGP1 TOR yeast: modulators of AGP1-GFP expression in yeast TOR pathway, primary screen, cell-based, multiplex flow cytometry, S. cerevisiae, MLPCN library. 3 h; GFP as percent of DMSO wells. GFP response vs DMSO, % at 10 µM. hit rate 0.02% among 320,000;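 active means GFP response relative to DMSO above a set limit, near screen average plus 3 SD, cut at about 150% in these data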;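 further: median GFP channel fluorescence of the gated AGP1 strain per well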
CIT2 TOR yeast: modulators of CIT2-GFP expression in yeast, primary screen, S. cerevisiae, GFP fusion, multiplex flow cytometry, MLPCN library. hit rate 0.065% among 320,000. GFP response vs DMSO, % at 10 µM. S. cerevisiae CIT2-GFP strain, 3 h; 100 means same as DMSO wells;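 active means GFP response relative to DMSO above a set limit, near the screen mean plus 3 SD, cut at about 150% in these data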;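 further: ratio of well median GFP fluorescence to mean of DMSO wells on the plate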
Efflux pump mplx: inhibitors of Candida efflux pumps in yeast, primary screen, S. cerevisiae, Nile Red, multiplex | AID 485275, 2010 | S. cerevisiae Candida pump triplex | hit rate 0.44% among 330,000 | inhibition, % at 10 µM;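 active means plate passing quality check with inhibition over a set limit, or well fluorescence over plate mean plus 4 SD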;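 further: Nile Red retained in pooled yeast measured as flow cytometry median fluorescence; higher means more Nile Red kept so more efflux inhibition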
LAP4 TOR yeast: modulators of LAP4-GFP expression in yeast, primary screen, S. cerevisiae, multiplex flow cytometry, MLPCN library; GFP response vs DMSO, % at 10 µM; hit rate 0.34% among 320,000; 3 h; median GFP as percent of DMSO wells;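 active means GFP response vs DMSO above a set limit, about the screen mean plus 3 SD, cut at about 150% in these data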
MEP2 TOR yeast: modulators of MEP2-GFP levels in yeast, primary screen, S. cerevisiae, multiplex flow cytometry, MLPCN library; S. cerevisiae MEP2-GFP strain, 3 h; 100% = DMSO control level; GFP response vs DMSO, % at 10 µM; hit rate 0.51% among 330,000;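 active means GFP response versus DMSO above a set limit, roughly screen mean plus 3 SD, cut at about 180% in these data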;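 further: median GFP fluorescence of the barcode-gated MEP2-GFP cells per well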
RPL19A-GFP yeast: RPL19A-GFP expression modulators in yeast, primary screen, cell-based, S. cerevisiae, multiplex flow cytometry, MLPCN. S. cerevisiae RPL19A-GFP strain, 3 h; active compounds read low. percent response vs DMSO, % at 10 µM. hit rate 0.3% among 330,000;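 active means percent response vs DMSO below 50%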;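 further: median channel GFP fluorescence of the barcoded RPL19A-GFP strain; lower means less RPL19A-GFP as with rapamycin TOR inhibition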
Yeast cmpd fluor: flagged as fluorescent in efflux inhibitor counter-screen | shares compounds with Efflux pump mplx | S. cerevisiae AD/pABC3, compound fluorescence, flow cytometry | fluorescence ratio to DMSO, % at 10 µM | hit rate 4% among 1,700;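 active means fluorescence ratio to DMSO above its plate's cutoff, the plate mean ratio plus 5 SD, cut at about 210% in these data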;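 further: unstained yeast with no Nile Red so the signal is compound autofluorescence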
Mdr1 pump inh: inhibitors of Candida albicans Mdr1 efflux, confirmation, flow cytometry, singleplex, Cherry Pick1 set | shares compounds with Efflux pump mplx | AID 588518, 2011 | S. cerevisiae AD/CaMDR1, Nile Red efflux | hit rate 1% among 1,700 | inhibition, % at 10 µM; in the data active means inhibition above about 26%;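 further: higher means more Nile Red retained so more efflux inhibition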
Cdr2 pump inh: inhibitors of Candida albicans Cdr2 efflux pump, confirmation, S. cerevisiae AD/CaCDR2, flow cytometry, cherry pick 1, singleplex. Nile Red retention. hit rate 4% among 1,700. shares compounds with Efflux pump mplx. Nile Red retention ratio vs DMSO, % at 10 µM; in the data active means Nile Red retention ratio vs DMSO above about 190%;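 further: higher ratio means more blocking of Cdr2 efflux of the dye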
Cdr1 pump inh: inhibitors of Candida albicans Cdr1 efflux pump, confirmation, S. cerevisiae AD/CaCDR1, flow cytometry, cherry pick 1, singleplex; shares compounds with Efflux pump mplx; Nile Red efflux; inhibition, % at 10 µM; hit rate 1% among 1,700; AID 588522, 2011;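 active means inhibition above the screen-wide mean plus twice its standard deviation, cut at about 32% in these data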
Each line names hits and unclear results; the compound was inactive in the other large screens (follow-up assays come after a bar, where shown); [ ] = another dose, or the depositor's remark.

O=C(OCc1cccc([N+](=O)[O-])c1)c1ccncc1	none
COc1ccc(CCNC(=O)C/C(C)=N/NC(=O)C(c2ccccc2)c2ccccc2)cc1OC	none
O=C(COC(=O)c1cc[n+]([O-])cc1)Nc1c(Cl)cccc1C(F)(F)F	none
CN(NC(=O)c1ccc(Cl)cc1)c1cccc(Cl)n1	none
CCCCCCCCCCCCCCCC[N+](C)(C)CCN(Cc1ccc(OC)cc1)c1ncccn1	AGP1 TOR yeast inconclusive, CIT2 TOR yeast inconclusive, Efflux pump mplx 2.4 | Yeast cmpd fluor inactive | Mdr1 pump inh inactive | Cdr2 pump inh inactive | Cdr1 pump inh inactive
CCC(=O)N1CCN(c2ccc(Cl)cc2NC(=O)c2ccc3c(c2)OCCO3)CC1	Efflux pump mplx 0.8 (no result: CIT2 TOR yeast) | Yeast cmpd fluor inactive | Mdr1 pump inh inactive | Cdr2 pump inh inactive | Cdr1 pump inh inactive
Cc1cc(NC(=O)CCC(=O)N(Cc2cccs2)C(C(=O)NC2CCCC2)c2ccccc2)no1 (stereo not given)	none | Yeast cmpd fluor inactive | Mdr1 pump inh inactive | Cdr2 pump inh inactive | Cdr1 pump inh inactive
O=C(CSc1ncccc1C(=O)O)NC12CC3CC(CC(C3)C1)C2	Efflux pump mplx 0.5 | Yeast cmpd fluor inactive | Mdr1 pump inh inactive | Cdr2 pump inh inactive | Cdr1 pump inh inactive
COC(=O)c1ccc(Cn2nnc3c(=O)[nH]c(C4CCN(S(=O)(=O)c5cc(C)ccc5C)CC4)nc32)cc1	none
N#CC1(C#N)COC23CCCCC2C1(C#N)C(=N)O3 (stereo not given)	none
CN1CCCC1CCNc1ccc2sc3ccccc3c(=O)c2c1 (stereo not given)	Efflux pump mplx 2.0 | Yeast cmpd fluor 254 | Mdr1 pump inh inactive | Cdr2 pump inh inactive | Cdr1 pump inh inactive
Cc1nn(-c2ccccc2)c2c1C(c1ccc(Cl)cc1)N(c1ccccc1)C(=O)N2 (stereo not given)	none
COc1cccc(C(=O)NCCN2CCN(c3ccccc3)CC2)c1	none
COc1ccccc1C(=O)Nc1ccncc1	none
Cc1cccc(N2CCN(S(=O)(=O)c3ccc(Cl)nc3)CC2C)c1 (stereo not given)	none
CC(=O)Nc1ccc(S(=O)(=O)N2CCN=C2SCc2ccc(F)cc2)cc1	Efflux pump mplx 1.4 | Yeast cmpd fluor inactive | Mdr1 pump inh inactive | Cdr2 pump inh inactive | Cdr1 pump inh inactive
CCN1CCN(Cc2c(O)ccc3c2O/C(=C\C=C\c2ccccc2OC)C3=O)CC1	Efflux pump mplx 24 | Yeast cmpd fluor inactive | Mdr1 pump inh inactive | Cdr2 pump inh inactive | Cdr1 pump inh inactive
Cn1c(N2CCN(C(c3ccccc3)c3ccccc3)CC2)nc2ccccc21	Efflux pump mplx 0.5 | Yeast cmpd fluor inactive | Mdr1 pump inh inactive | Cdr2 pump inh inactive | Cdr1 pump inh inactive
O=C(NCCCN1CCOCC1)Nc1ccc(Cc2ccc(NC(=O)NCCCN3CCOCC3)cc2)cc1	Efflux pump mplx 6.8 | Yeast cmpd fluor inactive | Mdr1 pump inh inactive | Cdr2 pump inh inactive | Cdr1 pump inh inactive
Cc1cc(C)cc(NC(=O)c2ccc(NC(=O)c3ccco3)cc2)c1	none | Yeast cmpd fluor inactive | Mdr1 pump inh inactive | Cdr2 pump inh inactive | Cdr1 pump inh inactive
Cc1ccc(CN2C(=O)C(CC(C)C)Nc3ncnc(N4CCN(c5ccccc5)CC4)c32)cc1 (stereo not given)	none | Yeast cmpd fluor inactive | Mdr1 pump inh inactive | Cdr2 pump inh inactive | Cdr1 pump inh inactive
CC(C)CCN1CCC(n2nccc2NC(=O)C2CCOC2)CC1 (stereo not given)	Efflux pump mplx 1.4 | Yeast cmpd fluor inactive | Mdr1 pump inh inactive | Cdr2 pump inh inactive | Cdr1 pump inh inactive
Cc1noc(C)c1C(=O)OCC(=O)NCCc1ccccc1	none
CCOc1ccccc1/C=N/NC(=O)c1nnn(-c2nonc2N)c1CN1CCC(C)CC1	Efflux pump mplx 0.6 | Yeast cmpd fluor inactive | Mdr1 pump inh inactive | Cdr2 pump inh inactive | Cdr1 pump inh inactive
Cc1ccccc1SCC(=O)NNC(=O)c1ccccc1O	none (no result: CIT2 TOR yeast)
COc1ccc2[nH]cc(C=O)c2c1	none
COc1cc2sc(-c3ccccc3OC)c(-c3ccc(OCCN4CCOCC4)cc3)c2cc1OC	none (no result: AGP1 TOR yeast, CIT2 TOR yeast, LAP4 TOR yeast, MEP2 TOR yeast, RPL19A-GFP yeast) | Yeast cmpd fluor inactive | Mdr1 pump inh inactive | Cdr2 pump inh inactive | Cdr1 pump inh inactive
COc1ccc2[nH]cc(/C=C/c3cc[n+](C)cc3)c2c1	AGP1 TOR yeast inconclusive, CIT2 TOR yeast inconclusive, MEP2 TOR yeast 369[may fluoresce violet] | Yeast cmpd fluor 419 | Mdr1 pump inh inactive | Cdr2 pump inh inactive | Cdr1 pump inh inactive
CC1Cc2cc(S(=O)(=O)N3CCCCC3)ccc2N1C(=O)C1CCC1 (stereo not given)	none | Yeast cmpd fluor inactive | Mdr1 pump inh inactive | Cdr2 pump inh inactive | Cdr1 pump inh inactive
O=C(/C=C/c1ccco1)N(c1ccccn1)c1ccccn1	none
O=C(CNC(c1ccccc1)c1ccccc1)NCc1ccccc1Cl	none
COC(=O)NCc1ccc(S(=O)(=O)N2CCOCC2)cc1	Efflux pump mplx 0.5 | Yeast cmpd fluor inactive | Mdr1 pump inh inactive | Cdr2 pump inh inactive | Cdr1 pump inh inactive
COc1cc(/C=C2\Oc3cc(O)ccc3C2=O)ccc1O	none
COc1ccccc1NC(=O)NC1CC(=O)N(c2ccc3c(c2)OCCO3)C1 (stereo not given)	none
O=c1[nH]c(S)c(/C=C2\C=Nc3ccccc32)s1	Efflux pump mplx 0.5 | Yeast cmpd fluor inactive | Mdr1 pump inh inactive | Cdr2 pump inh inactive | Cdr1 pump inh inactive
CCCCN(C)CCN1C(=O)C2C(C(=O)Nc3ccc(OC)cc3)C3C=CC2(O3)C1C(=O)NC1CCCCC1 (stereo not given)	none
O=C(C[C@@H]1C/C=C\C[C@@H](NC(=O)OCC2c3ccccc3-c3ccccc32)C(=O)OCCNC1=O)N[C@@H](CO)Cc1ccccc1	none
